IL2 activator: IL-2 activation; AID 652025; IL-2 activation reporter assay, cell-based qHTS; stimulated with anti-CD3/CD4/CD28 beads; in transgenic mouse T cells; actives 0.065% (n = 360,000); activation, % (series mostly up to about 46 µM); in the data active = activation above about 50%; inconclusive = mostly about 30% to 49%; note: 0% is about no effect
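Unstimulated transgenic mouse T cells preincubated 60 min with compound, then stimulated with anti-CD3/anti-CD4-coated beads plus anti-CD28 for 18 h at 37 degrees C. IL-2 response read as EGFP and DsRed fluorescence by plate cytometry.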
ELG1 repair inh: blocks ELG1-dependent DNA repair in HEK293T cells. HEK293T ELG1-luciferase reporter, luminescence, 16 h; DNA damage induced by 5-fluorouridine. Potency, µM (titrated, usually from 46.1 µM), for the others: at the top dose activity change, negative = inhibition, usual class: inhibitors. actives 2.3% (n = 330,000); note: potency is the fitted concentration of half-maximal effect; % is set by controls: 0 for no effect and ±100 for the full control effect; nearly all actives have a fitted effect of over 55% in size
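In this reporter screen, reduction of luminescence relative to DMSO vehicle indicated activity. Compounds and 5-fluorouridine were added together to 2,000 cells per well, incubated for 16 hr at 37 °C, then developed with ONE-Glo.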
BRCA1 expr act: increases BRCA1 expression | actives 1.1% (n = 380,000) | MCF7-BRCA1-FFLuc reporter, luminescence, 48 h; response scale: scaled: vehicle 0%, 10 µM genistein 100% | Potency, µM (series often up to 46.1 µM), for the others: at the highest dose activation, most hits filed as activators | AID 624202; note: potency is the fitted concentration of half-maximal effect; nearly all actives have a fitted effect of over 80% in size
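Using MCF7 cells harboring a BRCA1 firefly luciferase reporter, plated 2 h before compound pinning, the screen measured luminescence after 48 h incubation. Responses were normalized to DMSO and 10 microM genistein, then fitted for concentration-effect.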
Nrf2 ARE act: Nrf2 pathway activation; actives 0.31% (n = 410,000); AREc32 ARE-luciferase reporter (MCF7-derived line), luminescence, 24 h; Potency, µM (titrated, usually from 46.1 µM), inactives show at the highest dose activation, actives largely listed as activators; note: potency is the fitted concentration of half-maximal effect; % of control where 0% means no effect; nearly all actives have a fitted effect of over 65% in size
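Cells of the AREc32 ARE-luciferase line are plated in OPTI-MEM containing 5% FBS and left overnight at 37 deg C. Compounds are pinned in, incubation continues 24 hr, and firefly luciferase signal is then measured.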
ELG1 FLuc counter: luciferase inhibition in cell-free luciferin readout for ELG1 hits; AID 624247; Potency, µM (titrated, usually from 46.1 µM), inactives show top-dose activity change, negative = inhibition, hits mostly inhibitors; shares compounds with ELG1 repair inh; actives 3% (n = 350); cell-free firefly luciferase luminescence counter-screen, ViewLux; note: potency is the fitted concentration of half-maximal effect; % is set by controls: 0 for no effect and ±100 for the full control effect
ELG1 Luc conf: confirmation of human ELG1-dependent DNA repair inhibitors | shares compounds with ELG1 repair inh | actives 68% (n = 670) | HEK293T ELG1-luciferase levels, luminescence; cells co-treated with 5-fluorouridine | Potency, µM (highest dose often 46.1 µM), for the others: top-dose activity change, negative = inhibition, hits mostly inhibitors; note: potency is the fitted concentration of half-maximal effect; % is set by controls: 0 for no effect and ±100 for the full control effect; nearly all actives have a fitted effect of over 55% in size
Target sequence (Q96QE3 whole entry, looked up): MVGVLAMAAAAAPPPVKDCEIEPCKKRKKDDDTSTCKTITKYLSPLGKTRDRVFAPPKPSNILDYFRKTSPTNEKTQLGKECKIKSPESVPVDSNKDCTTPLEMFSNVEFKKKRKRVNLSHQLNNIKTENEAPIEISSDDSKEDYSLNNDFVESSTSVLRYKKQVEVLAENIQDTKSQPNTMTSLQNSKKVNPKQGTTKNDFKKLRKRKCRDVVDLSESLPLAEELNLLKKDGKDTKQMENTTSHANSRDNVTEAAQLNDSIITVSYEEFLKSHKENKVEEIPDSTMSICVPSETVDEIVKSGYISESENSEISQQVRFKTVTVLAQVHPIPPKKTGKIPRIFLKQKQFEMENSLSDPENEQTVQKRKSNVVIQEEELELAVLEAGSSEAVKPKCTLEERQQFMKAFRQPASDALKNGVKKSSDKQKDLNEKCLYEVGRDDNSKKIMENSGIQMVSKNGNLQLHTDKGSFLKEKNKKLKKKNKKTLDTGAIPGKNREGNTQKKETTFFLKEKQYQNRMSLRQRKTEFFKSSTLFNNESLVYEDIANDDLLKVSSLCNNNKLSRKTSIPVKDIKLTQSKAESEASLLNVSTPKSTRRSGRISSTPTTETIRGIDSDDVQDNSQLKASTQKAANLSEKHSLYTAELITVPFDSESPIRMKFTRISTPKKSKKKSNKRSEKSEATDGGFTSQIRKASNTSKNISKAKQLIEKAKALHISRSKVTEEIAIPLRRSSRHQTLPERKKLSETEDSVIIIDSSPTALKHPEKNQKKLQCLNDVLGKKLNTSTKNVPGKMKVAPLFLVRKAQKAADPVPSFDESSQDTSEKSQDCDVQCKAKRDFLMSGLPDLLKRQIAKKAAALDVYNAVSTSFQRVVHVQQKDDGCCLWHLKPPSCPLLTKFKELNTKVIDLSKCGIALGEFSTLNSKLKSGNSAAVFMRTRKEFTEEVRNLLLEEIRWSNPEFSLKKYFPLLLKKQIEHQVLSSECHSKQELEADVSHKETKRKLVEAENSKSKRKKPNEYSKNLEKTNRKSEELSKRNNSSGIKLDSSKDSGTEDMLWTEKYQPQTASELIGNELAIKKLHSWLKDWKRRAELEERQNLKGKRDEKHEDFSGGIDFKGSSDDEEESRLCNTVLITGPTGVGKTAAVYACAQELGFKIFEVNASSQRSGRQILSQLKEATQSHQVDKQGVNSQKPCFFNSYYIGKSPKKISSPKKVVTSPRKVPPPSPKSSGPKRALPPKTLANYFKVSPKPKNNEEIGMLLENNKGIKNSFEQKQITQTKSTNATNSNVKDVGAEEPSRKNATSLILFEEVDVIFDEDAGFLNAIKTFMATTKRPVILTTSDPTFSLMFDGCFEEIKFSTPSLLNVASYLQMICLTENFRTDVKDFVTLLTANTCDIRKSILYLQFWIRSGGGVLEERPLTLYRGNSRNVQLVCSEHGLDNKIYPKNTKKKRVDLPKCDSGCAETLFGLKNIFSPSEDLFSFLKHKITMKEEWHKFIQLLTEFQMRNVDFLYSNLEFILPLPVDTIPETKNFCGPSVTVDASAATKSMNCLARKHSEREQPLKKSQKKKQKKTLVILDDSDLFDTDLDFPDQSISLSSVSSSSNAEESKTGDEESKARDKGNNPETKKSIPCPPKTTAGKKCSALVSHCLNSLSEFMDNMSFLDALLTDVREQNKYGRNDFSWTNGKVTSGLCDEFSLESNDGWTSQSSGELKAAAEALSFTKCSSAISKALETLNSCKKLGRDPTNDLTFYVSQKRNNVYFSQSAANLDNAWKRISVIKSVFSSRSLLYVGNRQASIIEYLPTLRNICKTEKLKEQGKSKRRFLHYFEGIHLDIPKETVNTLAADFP
ELG1-Luc MMS: inhibits ELG1-dependent repair under MMS stimulation in HEK293T cells. shares compounds with ELG1 repair inh. HEK293T luciferase-tagged ELG1 level, MMS stimulated. Potency, µM (highest dose often 46.1 µM), inactives show top-dose activity change, negative = inhibition, most hits filed as inhibitors. actives 53% (n = 670); note: potency is the fitted concentration of half-maximal effect; % is set by controls: 0 for no effect and ±100 for the full control effect; nearly all actives have a fitted effect of over 60% in size
ELG1 5FU viab: confirmation of ELG1 repair inhibitors: viability with 5FU; 670 tested, under 10 active; cell viability with 5-FU, ELG1-dependent repair; Potency, µM (doses to about 46.1 µM), inactives show top-dose activity change, negative = viability loss, actives largely listed as cytotoxic; AID 624250; shares compounds with ELG1 repair inh;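 note: ELG1-luc HEK293T cells cotreated with 5-fluorouridine at 10 µM final; potency is the fitted concentration of half-maximal effect; viability measured 16 h after compound addition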
ELG1 MMS cell: confirmation of ELG1 repair inhibitors: viability with MMS; shares compounds with ELG1 repair inh; AID 624251; actives 33% (n = 670); Cell viability with MMS, ELG1-dependent DNA repair; Potency, µM (series often up to 46.1 µM), inactives show at the highest dose activity change, negative = viability loss, most hits filed as cytotoxic;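 note: ELG1-luc HEK293T cells co-treated with 10 µM MMS; potency is the fitted concentration of half-maximal effect; viability read 16 h after compound addition; % is set by controls: 0 for no effect and ±100 for the full control effect; nearly all actives have a fitted effect of over 60% in size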
Cell viab unstim: affects unstimulated cell viability, ELG1 hit counter-screen; shares compounds with ELG1 repair inh; cell viability counter-screen, unstimulated, luminescence; Potency, µM (doses to about 45.9 µM), without a hit: at the top dose activity change, negative = loss of viability, usual class: cytotoxic; actives 8% (n = 900);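 note: potency is the fitted concentration of half-maximal effect; compound exposure lasted 16 hours before reading; % is set by controls: 0 for no effect and ±100 for the full control effect; nearly all actives have a fitted effect of over 55% in size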
FLuc biochem: firefly luciferase inhibition counter-screen. shares compounds with ELG1 repair inh. purified firefly luciferase, luminescence counter-screen. Potency, µM (highest dose often 57.5 µM), for inactives: at the highest dose activity, negative = inhibition, actives largely listed as inhibitors. actives 10% (n = 350). AID 624253; note: potency is the fitted concentration of half-maximal effect; % is set by controls: 0 for no effect and ±100 for the full control effect
* marks the source's active call; other numbers are inactive results. Hits are enriched below; roughly 3.1% of the tested compounds scored in any of these assays. Unless noted, calls come from the whole dose curve; as a rule, active = well fitted curve in the direction sought with a large enough effect; inconclusive = small, poorly fitted or top-dose-only effect, or another doubt; inactive = no such curve, though single readings can be large; an effect the other way counts as inactive or inconclusive.

CC1(C)CC(=O)C2=C(C1)NC(Nc1nc3ccccc3o1)=NC2c1ccccc1 (centres undefined) was read as BRCA1 expr act 4%.
Screening Cc1csc2ncnc(NCCc3ccccn3)c12 returned IL2 activator -1, ELG1 repair inh 1.5µM*, BRCA1 expr act -4%, Nrf2 ARE act 7%, ELG1 Luc conf inconclusive, ELG1-Luc MMS 1.6µM*, ELG1 5FU viab -3%, ELG1 MMS cell 2.2µM* and Cell viab unstim inconclusive.
COc1cc2c(cc1OC)CN(CC(=O)Nc1ccccc1C(=O)NC1CC1)CC2 was read as IL2 activator 1, ELG1 repair inh -10%, BRCA1 expr act 10% and Nrf2 ARE act 0%.
`CC(C)C(=O)Nc1nnc(CCc2ccccc2)s1` gave IL2 activator 1, ELG1 repair inh inconclusive, BRCA1 expr act 62% and Nrf2 ARE act 5%.
Screening Cc1ccccc1C(=O)n1nc(-c2ccco2)nc1NCc1ccc(Cl)cc1 returned Nrf2 ARE act 0%.
`Cc1cccc(/C=C/c2onc(C)c2S(=O)(=O)N2CCC(C(=O)N3CCCCC3)CC2)c1` gave IL2 activator -3, ELG1 repair inh 2.9µM*, BRCA1 expr act -26%, Nrf2 ARE act 5%, ELG1 Luc conf 2.2µM*, ELG1-Luc MMS inconclusive, ELG1 5FU viab inconclusive, ELG1 MMS cell 1% and Cell viab unstim -14%.
For O=C(NC1CCCCCCC1)c1cc(COc2ccc3ncccc3c2)on1 the results were IL2 activator -2, ELG1 repair inh 1.6µM*, BRCA1 expr act -48%, Nrf2 ARE act 1%, ELG1 FLuc counter -12%, ELG1 Luc conf 18µM*, ELG1-Luc MMS 1.1µM*, ELG1 5FU viab -3%, ELG1 MMS cell 1.4µM*, Cell viab unstim inconclusive and FLuc biochem inconclusive.
CN(c1ccccc1)S(=O)(=O)c1cccc(NC(=O)c2ccncc2)c1 was read as IL2 activator -1, ELG1 repair inh inconclusive, BRCA1 expr act -25% and Nrf2 ARE act 1%.
Cc1ccc(S(=O)(=O)Nc2cc3c4c(c2)CCN4C(=O)CC3)cc1 was read as IL2 activator -3, ELG1 repair inh inconclusive, BRCA1 expr act -53%, Nrf2 ARE act 12%, ELG1 FLuc counter 34%, Cell viab unstim 0% and FLuc biochem 2%.
`Cc1ccc(C(=O)Cn2c3c(sc2=N)CCCC3)cc1` gave ELG1 FLuc counter -2%, Cell viab unstim inconclusive and FLuc biochem 0.092µM*.
For CCN1CCN(C(c2cccc(Cl)c2)c2c(O)cc(C)n(CCOC)c2=O)CC1 (centres undefined) the results were Nrf2 ARE act -1%.
CN=C1SC(CC(=O)Nc2ccccc2F)C(=O)N1/N=C/c1ccc(O)c(OC)c1 (centres undefined) was read as IL2 activator -1, ELG1 repair inh 2.9µM*, BRCA1 expr act -26%, Nrf2 ARE act 2%, ELG1 Luc conf 14µM*, ELG1-Luc MMS 12%, ELG1 5FU viab inconclusive, ELG1 MMS cell 0% and Cell viab unstim inconclusive.
For COc1cc(Cl)c(C)cc1NC(=O)CN(C)Cc1cccc(OC)c1OC the results were IL2 activator -1, ELG1 repair inh 2.6µM*, BRCA1 expr act -39%, Nrf2 ARE act 5%, ELG1 Luc conf 25µM*, ELG1-Luc MMS 16µM*, ELG1 5FU viab 6%, ELG1 MMS cell 14µM* and Cell viab unstim inconclusive.
`Cc1cc(C)cc(OC(=O)CCN2C(=O)c3ccccc3C2=O)c1` gave IL2 activator -2, ELG1 repair inh 11%, BRCA1 expr act 4% and Nrf2 ARE act -1%.
For O=C(N/N=C\c1ccc(COc2ccc([N+](=O)[O-])cc2)o1)c1ccc(Cl)cc1 the results were IL2 activator -2, ELG1 repair inh -22%, BRCA1 expr act -28% and Nrf2 ARE act 0%.
For Cc1ccc(NC(=O)CSc2nc3c(oc4ccccc43)c(=O)n2Cc2ccco2)cc1 the results were BRCA1 expr act 12% and Nrf2 ARE act 0%.
Cc1ccc2nsnc2c1S(=O)(=O)N(Cc1cc2cccc(C)c2[nH]c1=O)CC1CCCO1 (centres undefined) was read as IL2 activator 0, ELG1 repair inh 2.3µM*, BRCA1 expr act -34%, Nrf2 ARE act 0%, ELG1 Luc conf inconclusive, ELG1-Luc MMS 7.9µM*, ELG1 5FU viab 5%, ELG1 MMS cell -16% and Cell viab unstim inconclusive.

Screens deposited in PubChem by National Center for Advancing Translational Sciences (NCATS).
